Data taken from PubChem BioAssay AID1159580 (chemical genetic matrix, 2015).
Several values for one entry are separate records, joined by “and”; a condition that tells them apart may be missing. Identical values can stand only once. About 2,000 (36%) of roughly 5,500 compounds were called active. Another 18% or so got no clear call; they are omitted. Rule as the data show it: active = normalized growth mostly below about 0.91 (no sharp cut-off); inconclusive = no clear call, values can overlap the other calls; inactive = mostly above about 0.92. The list shows a part of the results.

Test: chemical genetic growth profiling, strain panel (AID 1159580);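 also: tested at 20 µM; growth read once vehicle control cultures reached saturation at 30 °C; 1 = growth at the plate median or of vehicle wells; lower values mean less growth of the strain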
Settings: S. cerevisiae deletion strains, growth OD
[1] = locus YAL013W, strain DEP1, stronger effect = lower value
[2] = locus YDR150W, strain NUM1, stronger effect = lower value
[3] = locus YGR078C, strain PAC10, stronger effect = lower value
[4] = locus YGR229C, strain SMI1, stronger effect = lower value
[5] = locus YMR307W, strain GAS1, stronger effect = lower value
[6] = locus YNL153C, strain GIM3, stronger effect = lower value
[7] = locus YPL055C, strain LGE1, stronger effect = lower value
[8] = locus YAL040C, strain CLN3, stronger effect = lower value
[9] = locus YCL061C, strain MRC1 (second series), stronger effect = lower value
[10] = locus YDR363W, strain ESC2, stronger effect = lower value
[11] = locus YER002W, strain NOP16, stronger effect = lower value
[12] = locus YJR075W, strain HOC1, stronger effect = lower value
[13] = locus YMR263W, strain SAP30, stronger effect = lower value
[14] = locus YNL128W, strain TEP1, stronger effect = lower value
[15] = locus YNL175C, strain NOP13, stronger effect = lower value
[16] = locus YNL197C, strain WHI3, stronger effect = lower value
[17] = locus YNL224C, strain SQS1, stronger effect = lower value
[18] = locus YNL322C, strain KRE1, stronger effect = lower value
[19] = locus YOR083W, strain WHI5 (second series), stronger effect = lower value
[20] = locus YPL241C, strain CIN2, stronger effect = lower value

Measured: normalized growth

CC(C)(O)CC[C@@H](O)[C@](C)(O)C1CC[C@@]2(O)C3=CC(=O)C4C[C@@H](O)[C@@H](O)C[C@]4(C)C3CC[C@]12C (stereo not given in full)
inactive: [1] 1.04 | locus YAL021C, strain ccr4, stronger effect = lower value 0.991 | locus YAL026C, strain drs2, stronger effect = lower value 1 | locus YAL030W, strain snc1, stronger effect = lower value 0.999 | locus YBL061C, strain skt5, stronger effect = lower value 1 | locus YBR009C, strain hhf1, stronger effect = lower value 1.01 | locus YBR021W, strain FUR4, stronger effect = lower value 0.984 | locus YBR023C, strain chs3, stronger effect = lower value 0.996 | locus YBR171W, strain sec66, stronger effect = lower value 0.99 | locus YBR229C, strain ROT2, stronger effect = lower value 1 | locus YBR231C, strain swc5, stronger effect = lower value 0.993 | locus YBR279W, strain paf1, stronger effect = lower value 1.01 | locus YCL011C, strain gbp2, stronger effect = lower value 1.01 | locus YCL016C, strain dcc1, stronger effect = lower value 0.995 | locus YCL029C, strain bik1, stronger effect = lower value 1 | locus YCL061C, strain MRC1, stronger effect = lower value 1 | locus YCL069W, strain vba3, stronger effect = lower value 1.03 | locus YCR088W, strain abp1, stronger effect = lower value 0.999 | locus YDL005C, strain med2, stronger effect = lower value 0.994 | locus YDL035C, strain GPR1, stronger effect = lower value 1.03 | locus YDL040C, strain nat1, stronger effect = lower value 0.98 | locus YDL074C, strain BRE1, stronger effect = lower value 1.03 | locus YDL101C, strain DUN1, stronger effect = lower value 1.02 | locus YDL185W, strain tfp1, stronger effect = lower value 0.999 | locus YDL192W, strain arf1, stronger effect = lower value 1 | locus YDR001C, strain nth1, stronger effect = lower value 1 | locus YDR069C, strain doa4, stronger effect = lower value 1.01 | locus YDR101C, strain arx1, stronger effect = lower value 0.984 | locus YDR137W, strain rgp1, stronger effect = lower value 0.976 | [2] 1.01 | locus YDR159W, strain sac3, stronger effect = lower value 0.99 | locus YDR162C, strain NBP2, stronger effect = lower value 1.03 | locus YDR195W, strain ref2 0.972 | locus YDR297W, strain sur2, stronger effect = lower value 1.01 | locus YDR318W, strain mcm21, stronger effect = lower value 1 | locus YDR334W, strain swr1, stronger effect = lower value 1 | locus YDR335W, strain msn5, stronger effect = lower value 1 | locus YDR388W, stronger effect = lower value 0.993 | locus YDR392W, strain spt3, stronger effect = lower value 0.976 | locus YDR502C, strain sam2, stronger effect = lower value 1 | locus YEL003W, strain gim4, stronger effect = lower value 1.01 | locus YEL037C, strain rad23, stronger effect = lower value 0.992 | locus YEL061C, strain CIN8 (second series), stronger effect = lower value 1 | locus YEL061C, strain CIN8, stronger effect = lower value 1 | locus YER015W, strain faa2, stronger effect = lower value 1 | locus YER016W, strain bim1, stronger effect = lower value 0.996 | locus YER110C, stronger effect = lower value 0.994 | locus YER111C, strain swi4, stronger effect = lower value 1.01 | locus YER155C, strain BEM2 (second series), stronger effect = lower value 0.996 | locus YER155C, strain BEM2, stronger effect = lower value 1 | locus YER167W, strain BCK2, stronger effect = lower value 1.02 | locus YFR010W, strain ubp6, stronger effect = lower value 1 | locus YGL078C, strain dbp3, stronger effect = lower value 1 | locus YGL086W, strain mad1, stronger effect = lower value 1 | locus YGL167C, strain pmr1, stronger effect = lower value 1 | locus YGL173C, strain kem1, stronger effect = lower value 1 | locus YGL227W, strain vid30, stronger effect = lower value 0.999 | locus YGL240W, strain doc1, stronger effect = lower value 0.98 | locus YGL248W, strain PDE1, stronger effect = lower value 1.01 | locus YGL253W, strain hxk2, stronger effect = lower value 1.01 | [3] 1.03 | locus YGR135W, strain pre9, stronger effect = lower value 0.997 | [4] 1.04 | locus YGR252W, strain gcn5, stronger effect = lower value 0.995 | locus YHR013C, strain ard1, stronger effect = lower value 0.995 | locus YHR027C, strain rpn1, stronger effect = lower value 0.997 | locus YHR030C, strain SLT2, stronger effect = lower value 1.01 and 1 | locus YHR079C, strain IRE1 (second series), stronger effect = lower value 1.02 | locus YHR079C, strain IRE1, stronger effect = lower value 0.988 | locus YHR094C, strain hxt1, stronger effect = lower value 0.995 | locus YHR129C, strain ARP1, stronger effect = lower value 1.01 | locus YHR142W, strain chs7, stronger effect = lower value 1.01 | locus YHR200W, strain rpn10, stronger effect = lower value 1.01 | locus YIL066C, strain RNR3, stronger effect = lower value 1.04 | locus YIL073C, strain SPO22, stronger effect = lower value 1.02 | locus YIL125W, strain kgd1, stronger effect = lower value 1 | locus YIR030C, strain dcg1, stronger effect = lower value 1 | locus YJL092W, strain hpr5, stronger effect = lower value 0.998 | locus YJL095W, strain BCK1 (second series), stronger effect = lower value 1 | locus YJL095W, strain BCK1, stronger effect = lower value 1.03 and 1.04 | locus YJL115W, strain asf1, stronger effect = lower value 1 | locus YJL129C, strain trk1, stronger effect = lower value 1.01 | locus YJL134W, strain LCB3, stronger effect = lower value 1.01 | locus YJL154C, strain vps35, stronger effect = lower value 0.994 | locus YJL164C, strain tpk1, stronger effect = lower value 1.01 | locus YJL166W, strain qcr8, stronger effect = lower value 1 | locus YJL168C, strain set2, stronger effect = lower value 1 | locus YJL187C, strain SWE1 (second series), stronger effect = lower value 1.02 | locus YJL187C, strain SWE1, stronger effect = lower value 1.02 | locus YJR043C, strain POL32, stronger effect = lower value 1.02 | locus YJR066W, strain TOR1, stronger effect = lower value 0.93 | locus YKL009W, strain mrt4, stronger effect = lower value 0.995 | locus YKL068W, stronger effect = lower value 0.993 | locus YKL085W, strain MDH1 (second series), stronger effect = lower value 1.01 | locus YKL085W, strain MDH1, stronger effect = lower value 1.01 | locus YKL160W, strain elf1, stronger effect = lower value 1 | locus YKR001C, strain vps1, stronger effect = lower value 0.985 | locus YKR026C, strain gcn3, stronger effect = lower value 0.989 | locus YKR091W, strain srl3, stronger effect = lower value 0.997 | locus YLL001W, strain dnm1, stronger effect = lower value 1 | locus YLL026W, stronger effect = lower value 0.994 | locus YLL041C, strain sdh2, stronger effect = lower value 0.994 | locus YLR027C, strain aat2, stronger effect = lower value 1.01 | locus YLR039C, strain RIC1, stronger effect = lower value 1.01 | locus YLR058C, strain SHM2, stronger effect = lower value 1.01 | locus YLR102C, strain apc9, stronger effect = lower value 0.992 | locus YLR113W, strain HOG1, stronger effect = lower value 1.02 | locus YLR221C, strain rsa3, stronger effect = lower value 0.996 | locus YLR258W, strain gsy2, stronger effect = lower value 0.998 | locus YLR262C, strain YPT6, stronger effect = lower value 1.05 | locus YLR268W, strain sec22, stronger effect = lower value 1 | locus YLR320W, strain mms22, stronger effect = lower value 0.996 | locus YLR330W, strain CHS5, stronger effect = lower value 1.01 | locus YLR342W, strain FKS1 (second series), stronger effect = lower value 1.02 | locus YLR342W, strain FKS1, stronger effect = lower value 1.03 | locus YLR357W, strain rsc2, stronger effect = lower value 0.999 | locus YLR370C, strain arc18, stronger effect = lower value 0.991 | locus YLR371W, strain rom2, stronger effect = lower value 0.99 | locus YLR384C, strain iki3, stronger effect = lower value 0.985 | locus YLR418C, strain cdc73, stronger effect = lower value 0.99 | locus YML016C, strain PPZ1, stronger effect = lower value 1.01 | locus YML032C, strain rad52, stronger effect = lower value 0.998 | locus YML120C, strain ndi1, stronger effect = lower value 0.996 | locus YML124C, strain tub3, stronger effect = lower value 0.996 | locus YMR058W, strain fet3, stronger effect = lower value 1 | locus YMR078C, strain ctf18, stronger effect = lower value 1.01 | locus YMR125W, strain sto1, stronger effect = lower value 0.983 | locus YMR129W, stronger effect = lower value 0.998 | locus YMR205C, strain PFK2, stronger effect = lower value 1.04 | locus YMR223W, strain ubp8, stronger effect = lower value 0.998 | locus YMR231W, strain pep5, stronger effect = lower value 0.969 | [5] 1.1 | locus YNL067W, strain RPL9B, stronger effect = lower value 1.02 | locus YNL071W, strain lat1, stronger effect = lower value 1 | [6] 1.03 | locus YNL183C, strain NPR1, stronger effect = lower value 0.973 | locus YNL209W, strain ssb2, stronger effect = lower value 1.02 | locus YNL233W, strain BNI4, stronger effect = lower value 1.03 | locus YNL248C, strain rpa49, stronger effect = lower value 0.996 | locus YNL250W, strain rad50, stronger effect = lower value 1.01 | locus YNL271C, strain bni1, stronger effect = lower value 1 | locus YNL298W, strain CLA4, stronger effect = lower value 0.988 | locus YNL307C, strain MCK1, stronger effect = lower value 0.992 | locus YNL322C, strain KRE1 (second series), stronger effect = lower value 0.983 | locus YNR049C, strain mso1, stronger effect = lower value 0.991 | locus YNR052C, strain pop2, stronger effect = lower value 0.993 | locus YOL012C, strain htz1 0.787 | locus YOL147C, strain pex11, stronger effect = lower value 0.99 | locus YOR001W, strain rrp6, stronger effect = lower value 1.01 | locus YOR061W, strain CKA2, stronger effect = lower value 1.01 | locus YOR069W, strain VPS5, stronger effect = lower value 1 | locus YOR070C, strain gyp1, stronger effect = lower value 1 | locus YOR080W, strain dia2, stronger effect = lower value 0.996 | locus YOR083W, strain WHI5, stronger effect = lower value 1.01 | locus YOR106W, strain vam3, stronger effect = lower value 1.01 | locus YOR136W, strain idh2, stronger effect = lower value 1 | locus YOR144C, strain elg1, stronger effect = lower value 0.996 | locus YOR184W, strain ser1, stronger effect = lower value 1 | locus YOR231W, strain MKK1, stronger effect = lower value 0.978 | locus YOR265W, strain rbl2, stronger effect = lower value 1 | locus YOR270C, strain vph1, stronger effect = lower value 1.06 | locus YOR290C, strain snf2, stronger effect = lower value 0.995 | locus YOR316C, strain cot1, stronger effect = lower value 0.989 | locus YPL051W, strain arl3, stronger effect = lower value 1.01 | [7] 1.04 | locus YPL078C, strain atp4, stronger effect = lower value 1.01 | locus YPL106C, strain sse1, stronger effect = lower value 1.01 | locus YPL240C, strain hsp82, stronger effect = lower value 0.995 | locus YPL256C, strain CLN2, stronger effect = lower value 0.996 | locus YPR119W, strain clb2, stronger effect = lower value 1 | locus YPR141C, strain kar3, stronger effect = lower value 0.998 | locus YPR163C, strain tif3, stronger effect = lower value 1 | locus YPR167C, strain met16, stronger effect = lower value 0.999 | strain wtn01, stronger effect = lower value 0.99
active: locus YLR262C, strain YPT6 (second series), stronger effect = lower value 1.16 [resistant]

COc1ccc2c3c1O[C@H]1C(=O)CC[C@@]4(O)C(C2)N(CC2CC2)CCC314 (stereo not given in full)
inactive: [8] 0.992 | [9] 0.999 | [10] 1.02 | [11] 0.991 | [12] 0.995 | [13] 1 | [5] 0.993 | [14] 0.99 | [6] 0.995 | [15] 1.01 | [16] 1.02 | [17] 0.992 | [18] 1.01 | [19] 0.999 | [7] 1 | [20] 0.999

CCCN(CCC)C1CCc2ccc(O)cc2C1 (stereo not given)
inactive: [1] 1.03 | [8] 1.1 | [9] 1.01 | [10] 1.01 | [11] 1.01 | [3] 0.993 | [12] 1 | [5] 1.02 | [14] 1.02 | [15] 1.01 | [16] 1.01 | [17] 0.995 | [19] 0.991 | [7] 1.02 | [20] 1.01

CC[C@@H]1Cc2cc(O)ccc2C2=C1c1ccc(O)cc1C[C@H]2CC
active: [8] 0.852 | [3] 0.777 | [15] 0.904 | [17] 0.643 | [19] 0.507
inactive: [1] 1.01 | [9] 0.995 | [2] 0.996 | [10] 1.02 | [11] 1.02 | [4] 1.04 | [12] 0.991 | [16] 0.954 | [18] 0.993 | [7] 1.01

CCCN(CCC)[C@@H]1CCc2ccc(O)cc2C1
inactive: [1] 0.964 | [8] 1.03 | [9] 0.988 | [10] 0.989 | [11] 0.972 | [13] 0.983 | [5] 1.01 | [6] 0.978 | [15] 0.982 | [16] 0.982 | [17] 1.01 | [18] 0.978 | [19] 0.996 | [7] 0.988
